# Laboratory results from PubChem BioAssay.
# Values joined by “and” are separate entries in the source; they are usually repeats but may differ in a detail not shown here. Equal values may be shown once. Active and inactive are the calls of the source. Unless noted, no stated cut-off is given here; in the data, active means inhibition above about 80%; inactive means the rest.
# Columns and labels:
# [1] = sensitizers of A549 cells to miR-34 induction, primary screen, imaging, A549 dox-inducible miR-34, nuclei and caspase counts (AID 1347080;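 active means compounds whose cell count with miR-34 switched on is under 0.7 times the count with it off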); details: A549 miR-34 inducible, Hoechst nuclei count, 48 h
# [2] = survival rescue of mitochondrial mutant cells in low glucose, primary screen, MELAS cybrids, Rieske KO mouse fibroblasts, CellTiter-Glo (AID 1508586;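 active means mean z-score across replicates of 1.96 or higher in either the MELAS or the Rieske mutant cell line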;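 further: z relative to plate mean and SD of compound and empty wells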)
# [3] = LFS_MB_P medulloblastoma growth inhibition, cell-based, chromothripsis tumors, cisplatin or BGB combos (AID 1671449); details: LFS_MB_P medulloblastoma cells;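 further: cells exposed for 96 hours; 0% = vehicle DMSO and 100% = killing by high DMSO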
# [4] = HDN33 neuroblastoma growth inhibition, cell-based, chromothripsis tumors, cisplatin or BGB combos (AID 1671450); details: HDN33 neuroblastoma cells, stronger effect = higher value;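 further: cells exposed to compound for four days; 0% = vehicle DMSO and 100% = cell killing by high DMSO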
# [5] = ICB984 medulloblastoma cell growth inhibition, synergistic combos for chromothripsis tumors, cisplatin or BGB combos (AID 1671451; call rule not given here;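 further: cells exposed for 96 hours before readout; 0% = vehicle DMSO and 100% = killing by high DMSO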); details: ICB984 medulloblastoma cells, drug combinations, stronger effect = higher value
# [6] = LFS_MB_1R medulloblastoma cell growth inhibition, synergistic combos for chromothripsis tumors, cisplatin or BGB combos (AID 1671452); details: LFS_MB_1R medulloblastoma cells, stronger effect = higher value;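 further: cells exposed for 96 hours before readout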
# [7] = HTB85 osteosarcoma cell growth inhibition, synergistic combos for chromothripsis tumors, BGB or cisplatin IC20 combos (AID 1671453); details: HTB85 osteosarcoma cells, drug combinations, stronger effect = higher value;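 further: cells exposed for 96 hours before readout; 0% = vehicle DMSO and 100% = high DMSO killing control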
# [8] = CRL2098 osteosarcoma cell growth inhibition, synergistic combos for chromothripsis tumors, BGB or cisplatin IC20 combos (AID 1671454); details: CRL2098 osteosarcoma cells, drug combinations, stronger effect = higher value;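 further: cells exposed for 96 h before readout; 0% = vehicle DMSO and 100% = killing by high DMSO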
# [9] = HD-MB03 medulloblastoma cell growth inhibition, synergistic combos for chromothripsis tumors, BGB or cisplatin IC20 combos (AID 1671455; in the data active means inhibition above about 83%;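 further: 0% = vehicle DMSO and 100% = high DMSO as cytotoxic control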); details: HD-MB03 medulloblastoma cells, stronger effect = higher value
# [10] = UWB1.289 ovarian carcinoma cell growth inhibition, synergistic combos for chromothripsis tumors, BGB or cisplatin combos (AID 1671456); details: UWB1.289 ovarian carcinoma cells, stronger effect = higher value;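 further: cells exposed to compound for four days; 0% = vehicle DMSO and 100% = killing by high DMSO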
# [11] = LFS_MB_2R medulloblastoma cell growth inhibition, synergistic combos for chromothripsis tumors, cisplatin combos (AID 1671457); details: LFS_MB_2R medulloblastoma cells, stronger effect = higher value;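 further: cells exposed to compound for four days before readout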
# [12] = MDA-MB-436 breast carcinoma cell growth inhibition, synergistic combos for chromothripsis tumors, BGB or cisplatin combos (AID 1671458; call rule not given here;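 further: cells exposed for 96 hours; 0% = vehicle DMSO and 100% = killing by high DMSO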); details: MDA-MB-436 breast carcinoma growth inhibition, drug combinations, stronger effect = higher value
# [13] = UWB1.289_BRCA1 ovarian cancer growth, cell-based, BGB or cisplatin combinations (AID 1671459); details: UWB1.289 BRCA1 ovarian carcinoma, drug combinations, stronger effect = higher value
# [14] = human astrocyte viability loss, single and combined drugs, cytotoxicity control for chromothriptic childhood tumor combination screen, cell-based, BGB or cisplatin IC20 combos (AID 1671460); details: Human astrocytes, drug combinations, stronger effect = higher value;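 further: cells exposed to compounds for 96 hours before viability readout; 0% = vehicle and 100% = killing control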
# [15] = growth inhibition of BT084 medulloblastoma cells, cell-based, ICGC_MB145, cisplatin and BGB IC40 combos (AID 1671461); details: drug combinations, stronger effect = higher value;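 further: cells exposed to drugs for 96 hours; 0% = vehicle DMSO and 100% = high DMSO full killing control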
# [16] = growth inhibition of RCMB18 medulloblastoma cells, cell-based, cisplatin and BGB IC40 combos (AID 1671462); details: stronger effect = higher value;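 further: cells exposed to compound for four days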
# [17] = growth inhibition of CRL1545 osteosarcoma cells, cell-based, cisplatin and BGB IC20 combos (AID 1671464); details: stronger effect = higher value;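 further: cells exposed to compound for 96 hours before readout; 0% = vehicle DMSO and 100% = high DMSO killing control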
# [18] = hESC survival regulators, cell-based (AID 493140; call rule not given here;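 further: cells exposed to compounds for four days before counting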); details: human embryonic stem cell survival screen; stronger effect = higher value
# [19] = liver-stage malaria parasite growth inhibition, primary screen, cell-based, HepG2, luciferase luminescence, HepG2 viability (AID 624349; in the data active means parasite load remaining mostly below about 12%, no sharp cut-off; inactive means mostly above about 10%;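 further: 100% = mean of DMSO negative control wells on the same plate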); details: P. berghei liver stage in HepG2, luciferase luminescence, concentration not given here; parasite load remaining: stronger effect = lower value; viability: measured here: HepG2 viability without parasites
# [20] = stronger effect = lower value, cell number ratio, induced over uninduced
# [21] = measured here: relative caspase fold change +Dox/-Dox
# [22] = measured here: total cells with miR-34 induction, stronger effect = lower value
# [23] = measured here: total cells without miR-34 induction
# [24] = MELAS cybrid survival, CellTiter-Glo 48 h, stronger effect = higher value
# [25] = Rieske KO mouse fibroblast survival, CellTiter-Glo 72 h
# [26] = measured here: combination with BGB IC40, at 0.05 µM
# [27] = measured here: with BGB IC20 combination, at 0.5 µM
# [28] = measured here: with cisplatin IC20 combination, at 0.5 µM
# [29] = measured here: combination with cisplatin, at 0.5 µM
# [30] = measured here: combination with cisplatin, at 5 µM
smiles,measurement,setting,value
O=c1[nH]c(=O)n(C2CC(O)C(CO)O2)cc1I (stereo not drawn),fold change,[1]; [20],0.851 (inactive)
same,fold change,[1]; [21],0.749
same,cell count,[1]; [22],6980
same,cell count,[1]; [23],8200
same,z-score,[2]; [24],-0.224 (inactive)
same,z-score,[2]; [25],-0.483
same,inhibition,"[3]; at 0.5 µM, stronger effect = higher value",4.71% (inactive)
same,inhibition,"[3]; measured here: combination with BGB IC20, at 0.005 µM",8.42%
same,inhibition,"[3]; measured here: combination with BGB IC40, at 0.005 µM",-21.4%
same,inhibition,[3]; [26],12.9%
same,inhibition,"[3]; measured here: combination with cisplatin, at 0.5 µM, stronger effect = higher value",-5.31%
same,inhibition,"[3]; measured here: combination with cisplatin, at 5 µM, stronger effect = higher value",2.43%
same,inhibition,"[4]; BGB combo, at 5 µM",9.54%
same,inhibition,[4]; at 0.5 µM,-18.4% (inactive)
same,inhibition,"[4]; cisplatin combo, at 5 µM",3.9%
same,inhibition,[4]; [27],-28.5%
same,inhibition,[4]; [28],-14%
same,inhibition,"[4]; single agent, at 5 µM",24%
same,inhibition,"[5]; BGB IC20 combo, at 0.005 µM",-15.6%
same,inhibition,"[5]; BGB IC40 combo, at 0.005 µM",-20.9%
same,inhibition,"[5]; BGB IC40 combo, at 0.05 µM",-13.7%
same,inhibition,[5]; at 0.5 µM,-8.85% (inactive)
same,inhibition,"[5]; cisplatin combo, at 0.05 µM",-13.7%
same,inhibition,"[5]; cisplatin combo, at 0.5 µM",-12.8%
same,inhibition,"[5]; cisplatin combo, at 5 µM",-9.03%
same,inhibition,"[5]; measured here: 5 uM single agent, at 5 µM",4.46%
same,inhibition,[6]; at 0.5 µM,-47.8% (inactive)
same,inhibition,[6]; [26],-9.63%
same,inhibition,[6]; [29],-105%
same,inhibition,[6]; [30],-24%
same,inhibition,[7]; at 0.5 µM,-28.2% (inactive)
same,inhibition,"[7]; measured here: with BGB IC20, at 0.5 µM",-26.8%
same,inhibition,"[7]; measured here: with BGB IC20, at 5 µM",-4.26%
same,inhibition,"[7]; measured here: with cisplatin IC20, at 0.5 µM",-39.9%
same,inhibition,"[7]; measured here: with cisplatin IC20, at 5 µM",-31.8%
same,inhibition,"[7]; single agent, at 5 µM",-17.4%
same,inhibition,[8]; at 0.5 µM,-42.2% (inactive)
same,inhibition,"[8]; measured here: combination with BGB at IC20, at 0.5 µM",-45.9%
same,inhibition,"[8]; measured here: combination with cisplatin at IC20, at 0.5 µM",-41.5%
same,inhibition,[9]; at 0.5 µM,-7.04% (inactive)
same,inhibition,"[9]; measured here: combo with BGB at IC20, at 0.5 µM",-3.12%
same,inhibition,"[9]; measured here: combo with cisplatin at IC20, at 0.5 µM",-7.71%
same,inhibition,[10]; at 0.5 µM,-5.21% (inactive)
same,inhibition,"[10]; measured here: inhibition with BGB combination, at 0.05 µM",-13.3%
same,inhibition,"[10]; measured here: inhibition with cisplatin combination, at 0.05 µM",-14.8%
same,inhibition,[11]; at 0.5 µM,-2.58% (inactive)
same,inhibition,[11]; [29],4.62%
same,inhibition,[11]; [30],-3.61%
same,inhibition,[12]; at 0.5 µM,-9.35% (inactive)
same,inhibition,"[12]; measured here: BGB combination, at 0.5 µM",-10.8%
same,inhibition,"[12]; measured here: BGB combination, at 5 µM",-16.9%
same,inhibition,"[12]; measured here: cisplatin combination, at 0.5 µM",-22.4%
same,inhibition,"[12]; measured here: cisplatin combination, at 5 µM",-10.7%
same,inhibition,"[13]; BGB combination, concentration series, at 5 µM",0.385%
same,inhibition,[13]; at 0.5 µM,-5.4% (inactive)
same,inhibition,"[13]; cisplatin combination, concentration series, at 5 µM",-6.29%
same,inhibition,[14]; at 0.5 µM,-11.4% (inactive)
same,inhibition,"[14]; measured here: combo with BGB IC20, at 0.5 µM",-7.44%
same,inhibition,"[14]; measured here: combo with cisplatin IC20, at 0.5 µM",-19.9%
same,inhibition,[15]; at 0.5 µM,-4.3% (inactive)
same,inhibition,"[15]; cisplatin combination, at 0.5 µM",-7.3%
same,inhibition,"[15]; cisplatin combination, at 5 µM",-44.5%
same,inhibition,"[15]; measured here: BGB IC40 combination 0.05 uM, at 0.05 µM",12.9%
same,inhibition,"[15]; single agent, at 5 µM",-7.11%
same,inhibition,[16]; at 0.5 µM,-5.93% (inactive)
same,inhibition,"[16]; cisplatin combo, at 5 µM",-28.2%
same,inhibition,"[16]; measured here: BGB IC40 combination, at 0.05 µM",-1.89%
same,inhibition,[16]; [29],-10.4%
same,inhibition,"[16]; single agent, at 5 µM",-39.8%
same,inhibition,[17]; at 0.5 µM,-56.2% (inactive)
same,inhibition,[17]; [27],-15.6%
same,inhibition,[17]; [28],-76.5%
same,inhibition,"[17]; single agent, at 0.05 µM",10.9%
same,inhibition,"[17]; single agent, at 5 µM",6.02%
Nc1nc(=S)c2ncn([C@@H]3O[C@H](CO)[C@@H](O)[C@H]3O)c2[nH]1,survival,[18],1.25 (inactive)
same,parasite load remaining,[19],64.1% (inactive) and 72.9% (inactive)
same,viability,[19],36.6% and 69.4%
same,fold change,[1]; [20],1.04 (inactive)
same,fold change,[1]; [21],1.52
same,cell count,[1]; [22],2980
same,cell count,[1]; [23],2870
same,z-score,[2]; [24],3.35 (active)
same,z-score,[2]; [25],-0.524
